The whole screen tested about 65,000 compounds, of which about 450 (0.69%) were called active. What follows is part of a selection rich in actives, with near analogues and random picks from the rest. Values without a mark were called inactive.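 How the source made its calls: active means HER2 level under 5% of the carrier-only control; inconclusive means no clear call, values can overlap the other calls; inactive means the rest.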
The compounds below were run against Receptor tyrosine-protein kinase erbB-2 (Homo sapiens) (UniProt P04626) (assay: reducers of endogenous HER2 protein levels – SKBR-3 cells, AlphaScreen, 66K library, primary screen (AID 645;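 further: 100% = DMSO carrier and 0% = 500 nM PU-H71 HSP90 inhibitor; lower value means stronger loss of Her2 protein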)). Conditions: SKBR-3 HER2 protein level, 18-24 h, at 10 µM, active compounds read low.
Receptor tyrosine-protein kinase erbB-2 (Homo sapiens), sequence (P04626 whole entry, looked up): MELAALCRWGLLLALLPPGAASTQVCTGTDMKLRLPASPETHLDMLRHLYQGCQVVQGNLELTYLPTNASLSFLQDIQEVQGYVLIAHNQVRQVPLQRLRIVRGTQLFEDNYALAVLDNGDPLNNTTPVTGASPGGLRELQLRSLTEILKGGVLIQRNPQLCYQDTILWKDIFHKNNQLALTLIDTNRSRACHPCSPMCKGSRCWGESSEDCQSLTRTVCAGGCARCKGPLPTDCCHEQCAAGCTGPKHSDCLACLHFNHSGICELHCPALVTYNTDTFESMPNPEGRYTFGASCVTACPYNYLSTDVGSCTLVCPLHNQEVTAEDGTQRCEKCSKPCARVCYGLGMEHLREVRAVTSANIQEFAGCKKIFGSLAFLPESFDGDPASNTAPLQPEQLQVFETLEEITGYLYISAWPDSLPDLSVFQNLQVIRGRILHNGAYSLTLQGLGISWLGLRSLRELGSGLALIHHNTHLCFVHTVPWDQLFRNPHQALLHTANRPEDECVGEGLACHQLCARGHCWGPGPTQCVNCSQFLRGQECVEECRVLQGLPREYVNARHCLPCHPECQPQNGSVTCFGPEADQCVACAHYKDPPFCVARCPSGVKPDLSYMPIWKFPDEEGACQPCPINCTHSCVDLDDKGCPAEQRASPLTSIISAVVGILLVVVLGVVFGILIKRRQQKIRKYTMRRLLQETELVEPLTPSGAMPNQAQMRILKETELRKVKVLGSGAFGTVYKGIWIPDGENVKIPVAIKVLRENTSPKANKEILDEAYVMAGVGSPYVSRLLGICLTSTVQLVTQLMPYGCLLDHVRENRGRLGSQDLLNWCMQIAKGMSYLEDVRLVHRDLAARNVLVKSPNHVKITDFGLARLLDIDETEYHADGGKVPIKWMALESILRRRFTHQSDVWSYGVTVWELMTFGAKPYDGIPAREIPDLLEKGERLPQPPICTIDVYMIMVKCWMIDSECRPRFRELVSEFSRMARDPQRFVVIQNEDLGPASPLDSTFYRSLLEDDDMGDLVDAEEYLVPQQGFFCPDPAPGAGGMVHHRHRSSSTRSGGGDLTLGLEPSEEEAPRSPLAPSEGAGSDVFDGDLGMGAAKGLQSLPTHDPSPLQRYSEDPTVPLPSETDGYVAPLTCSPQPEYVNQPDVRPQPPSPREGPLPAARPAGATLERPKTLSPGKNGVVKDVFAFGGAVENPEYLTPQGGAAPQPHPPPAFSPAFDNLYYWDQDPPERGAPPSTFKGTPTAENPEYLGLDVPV
With CCC(C)n1[nH]c(=O)c2c(C)cc(C)nc21 (stereo not given) the HER2 level % of control was 116%.
With CC1(C)CC(O)C(CCC(O)c2ccccc2)C(C)(C)N1 (stereo not given) the HER2 level % of control was 89.8%.
In the case of CC(NC(=O)CSc1nc2c(cc1C#N)CN(C)CC2)c1ccccc1 (stereo not given), the HER2 level % of control is reported as 110%.
Cn1c(-c2ccc(F)cc2)cnc1SCC(=O)NCc1ccco1 showed an HER2 level % of control of 85.8%.
Work on OCCNCCCCOc1ccccc1F yielded an HER2 level % of control of 116%.
With CSC1=N/C(=C\C=C\c2cccs2)C(=O)S1 the HER2 level % of control was 0.09% (active).
With CCn1cc(C(=O)NCC2CCCO2)c(=O)c2cc(S(=O)(=O)N3CCCCC3)ccc21 (stereo not given) the HER2 level % of control was 108%.
Compound Cn1c(=O)c2c(nc(CN3CCOCC3)n2Cc2ccccc2)n(C)c1=O has an HER2 level % of control of 75.7%.
O=C(O)C1C2C=CC(C2)C1C(=O)N1CCN(CCO)CC1 (stereo not given) showed an HER2 level % of control of 56.8%.
With Nc1nonc1-c1noc(-c2ccc(Br)o2)n1 the HER2 level % of control was 79.9%.
COCCNCCOCCOc1cccc(OC)c1 showed an HER2 level % of control of 102%.
In the case of COc1nc(OC)nc(N(C)CCO)n1, the HER2 level % of control is reported as 97.4%.
Compound Cc1nc2cc(-c3ccc(F)cc3)nn2c(N2CCOCC2)c1C has an HER2 level % of control of 49.6%.
Work on CC1CCCC(C)N1C(=O)CN1CCN(c2nc(-c3ccc(F)cc3)cs2)CC1 (stereo not given) yielded an HER2 level % of control of 90.1%.
CCOC(=O)c1c(NC(=O)CCC(=O)NCc2ccco2)sc2c1CCCC2 showed an HER2 level % of control of 104%.
For Cc1ccccc1CN1CCN(C(=O)c2cccc(F)c2)CC1, the HER2 level % of control was 79%.
N#CC1=C(SCc2ccccc2)NC(=O)C(C#N)C12CCCC2 (stereo not given) was tested, and the HER2 level % of control was 88.2%.
c1ccc2cc3[nH]c(CN4CCCCC4)nc3cc2c1 showed an HER2 level % of control of 96.1%.
Compound CCn1ncc(Br)c1C(=O)Nc1cc(C)ccc1F has an HER2 level % of control of 75.8%.
CCCN1C(=O)C(NS(=O)(=O)c2ccc(N)cc2)(C(F)(F)F)C(C(=O)OC)=C1C (stereo not given) showed an HER2 level % of control of 126%.
O=C(c1ccco1)N1CCN(C(=O)C2CC(c3ccc(F)cc3)=NO2)CC1 (stereo not given) showed an HER2 level % of control of 57.7%.
Cc1nc2ccc(S(=O)(=O)NCC(=O)O)cc2s1 showed an HER2 level % of control of 73.5%.
For Cn1c(=O)c2cn(-c3cccc4ccccc34)cc2n(C)c1=O, the HER2 level % of control was 94.5%.
Compound CCC(=O)NC(=Nc1nc2ccccc2s1)NC(=O)CC has an HER2 level % of control of 76%.
Compound COc1ccccc1N1CCN(C(=O)c2ccc(S(=O)(=O)N3CCCCC3)cc2)CC1 has an HER2 level % of control of 135%.
Cc1ccccc1-n1c(SCC(=O)NCc2cccs2)nnc1-c1ccncc1 showed an HER2 level % of control of 108%.
For CCCCn1c(SCC(=O)NCC2CCCO2)nc2ccc(N3CCOCC3)cc2c1=O (stereo not given), the HER2 level % of control was 92.5%.
With Cc1ccc(N2CCN(S(=O)(=O)N(C)C)CC2)cc1Cl the HER2 level % of control was 105%.
Work on COc1ccc(C(=O)N2CCC(C(=O)Nc3cccc(C)c3)CC2)cc1OC yielded an HER2 level % of control of 97.1%.
Work on COc1ccc2oc(C)c(NC(C)=O)c2c1 yielded an HER2 level % of control of 71.5%.
Compound CCOC(=O)Cc1csc(NC(=O)C(C)(C)C)n1 has an HER2 level % of control of 135%.
COCCCNC(=O)CCc1nc2cccnc2n1Cc1ccc(OC)cc1 was tested, and the HER2 level % of control was 96.5%.
O=C(c1ccco1)N1CCN(C(=O)C2c3ccccc3Oc3ccccc32)CC1 showed an HER2 level % of control of 100%.
Cc1nnc(NC2=NCCCCC2)o1 showed an HER2 level % of control of 106%.
With O=C(Nc1cccc(Cl)c1)OCc1ccccn1 the HER2 level % of control was 91.3%.
O=C(c1ccc2c(c1)N(Cc1ccc(F)cc1)C(=O)CS2)N1CCOCC1 showed an HER2 level % of control of 98.6%.
Work on COc1ccc(-c2n[nH]c(C)c2-c2ccc(OC)c(OC)c2)c(O)c1 yielded an HER2 level % of control of 82.6%.
Compound COC(=O)c1ccc(NC(=O)c2ccco2)cc1 has an HER2 level % of control of 85.8%.
CCOc1ccccc1N=C1NC(=O)CS1 gave an HER2 level % of control of 88.8%.
For CCOC(=O)N1CCN(C(=O)CN(c2ccc(C)c(C)c2)S(=O)(=O)c2ccccc2)CC1, the HER2 level % of control was 224%.
Cc1nc(C)c2c(c1C(F)(F)F)-c1ccccc1C2(F)F was tested, and the HER2 level % of control was 78.7%.
Cc1cc(OCCN2CCCC2)ccc1C(C)C showed an HER2 level % of control of 63%.
Compound Cc1cc(C)nc(NC(=O)C(C)N2C(=O)c3ccccc3C2=O)n1 (stereo not given) has an HER2 level % of control of 89.5%.
For CC(=O)Nc1ccc(NS(=O)(=O)c2cc(C)sc2C)cc1, the HER2 level % of control was -22.3% (active).
Work on Cc1nc2nc3c(cn2n1)C(=O)CC(c1ccccc1)C3 (stereo not given) yielded an HER2 level % of control of 122%.
Work on CC(C)C(=O)N1CCN(CCN=CC2=C(O)CC(c3ccco3)CC2=O)CC1 (stereo not given) yielded an HER2 level % of control of 116%.
With COc1cc(C2C(C(=O)Nc3ccccc3OC)=C(C)Nc3ncnn32)ccc1O (stereo not given) the HER2 level % of control was 106%.
N#CC(C(N)=O)=C1CCC2(CC1)OCCCCO2 was tested, and the HER2 level % of control was 93.5%.
With CCC(c1nnnn1Cc1ccco1)N(CCc1ccccc1)Cc1cc2ccc(OC)cc2[nH]c1=O (stereo not given) the HER2 level % of control was 76.1%.
CC(C)Cc1nc(N2CCOCC2)c(C#N)c2c1CCC2 was tested, and the HER2 level % of control was 106%.
For Cc1ccc(NC(=O)C2CC(c3ccc(F)cc3)=NO2)cc1 (stereo not given), the HER2 level % of control was 127%.
Compound O=c1[nH]c(-c2ccccc2)c(-c2ccccc2)[nH]1 has an HER2 level % of control of 88.4%.
With CC(C)Cn1c(N)c(C(=O)NCc2cccs2)c2nc3ccccc3nc21 the HER2 level % of control was -24.2% (active).
O=C1c2ccccc2C(O)N1Cc1ccccc1Cl (stereo not given) gave an HER2 level % of control of 99%.
CCCCN(C)Cc1c(C)[nH]c2ccc(Cl)cc2c1=O gave an HER2 level % of control of 88%.
CCCCN(CC)CCCNC(=O)CS(=O)(=O)Cc1nc(-c2cccc(OC)c2)oc1C gave an HER2 level % of control of 80.5%.
With COc1ccccc1N1CCN(C(=O)CN(Cc2ccc(Cl)cc2)S(C)(=O)=O)CC1 the HER2 level % of control was 68.2%.
Cn1c(=O)n(C)c(=O)n(CC(=O)N2CCCCC2)c1=O showed an HER2 level % of control of 149%.
CCN(CC)S(=O)(=O)c1ccc(NC(=O)CN(c2cccc(F)c2)S(C)(=O)=O)cc1 was tested, and the HER2 level % of control was 152%.
In the case of C=C(C)COc1ccc(-c2n[nH]c(C)c2-c2ccccc2OC)c(O)c1, the HER2 level % of control is reported as -9.89% (active).
With Cc1cc(=O)[nH]c(SCc2cc(Cl)ccc2OC(F)F)n1 the HER2 level % of control was 103%.
COC(=O)CN(c1nc(C)c(Cl)c(OC)n1)S(=O)(=O)c1ccc(C)cc1 showed an HER2 level % of control of 103%.
With O=C(NC(=O)c1ccc(Cl)c(Cl)c1)OC1CCS(=O)(=O)C1 (stereo not given) the HER2 level % of control was 106%.
Cn1c2c(c(=O)n(C)c1=O)C1c3ccccc3OCC1C(C)(C)O2 (stereo not given) gave an HER2 level % of control of 99.2%.
With COc1ccc(CC(=O)Nc2ccc(-c3nnc(-c4ccccc4)o3)cc2)cc1 the HER2 level % of control was 87.4%.
In the case of CCOP1(=O)C=C(C(C)(C)C)OC1c1ccc(F)cc1 (stereo not given), the HER2 level % of control is reported as -28.1% (active).
For CCCc1[nH]nc2c1C(c1ccc(OC)c(Cn3nc(C)c(Br)c3C)c1)C(C#N)=C(N)O2 (stereo not given), the HER2 level % of control was -20.4% (active).
With COc1ccccc1CNC(=O)CCn1c(=O)sc2ccccc21 the HER2 level % of control was 92.5%.
For Clc1cccc(Cl)c1Cn1nnc(-c2cccs2)n1, the HER2 level % of control was 89.2%.
CCOc1ccc(NCCC(=O)c2ccc3c(c2)OCO3)cc1 gave an HER2 level % of control of 95.7%.
OC(COc1cccc2ccccc12)CN1CCN(c2ccccn2)CC1 (stereo not given) gave an HER2 level % of control of 105%.
O=S(=O)(Nc1ccccc1N1CCOCC1)c1ccc(Cl)s1 gave an HER2 level % of control of 95.5%.
C/C(=C\C(=O)c1ccccc1)Nc1cccc(O)c1 gave an HER2 level % of control of 58.9%.
Work on CC(C)C1C2=C(CC(C)(C)CC2=O)ON1c1ccccc1 (stereo not given) yielded an HER2 level % of control of 89.9%.
For Cn1c(=O)c2[nH]c(NCC3CCCO3)nc2n(-c2ccccc2)c1=O (stereo not given), the HER2 level % of control was 83.7%.
In the case of CC(=O)Nc1ccc(S(=O)(=O)Nc2cccc(NC(=O)C(C)(C)C)c2)cc1, the HER2 level % of control is reported as 127%.
For O=C1CSC(=O)N1CCOCCN1C(=O)CSC1=O, the HER2 level % of control was 104%.
Compound CCCCc1nccn1CCn1ccnc1CCCC has an HER2 level % of control of 106%.
CS(=O)(=O)N(CC(=O)N1CCN(Cc2ccc3c(c2)OCO3)CC1)c1ccc2c(c1)OCO2 was tested, and the HER2 level % of control was 100%.
Compound CCN(CC)CCCN1C(=O)C(=O)/C(=C(/O)c2c(C)nc3ccccn23)C1c1ccc(C)o1 (stereo not given) has an HER2 level % of control of 90.1%.
Cc1nnc(SCC(=O)NCc2cccs2)[nH]c1=O was tested, and the HER2 level % of control was 87.7%.
O=C(NCCN=C1NS(=O)(=O)c2ccccc21)c1ccc(S(=O)(=O)N2CCOCC2)cc1 showed an HER2 level % of control of 108%.
With CCOC(=O)CSc1nncc2ccc(OC)c(OC)c12 the HER2 level % of control was 115%.
CCOC(=O)C1CCCN(C(=O)CN(c2ccc(OC)cc2)S(=O)(=O)c2c(C)noc2C)C1 (stereo not given) gave an HER2 level % of control of 95.7%.
CC1CCC(NS(=O)(=O)c2ccc3c(c2)n(C)c(=O)c(=O)n3C)CC1 (stereo not given) was tested, and the HER2 level % of control was 76.3%.
For CCN(CC)CCNC(=O)Cn1cnc2sc(C)c(S(=O)(=O)N3CCOCC3)c2c1=O, the HER2 level % of control was 103%.
Compound Cc1ccc(CCNC(=O)C2CCN(S(=O)(=O)N3CCCC3)CC2)cc1 has an HER2 level % of control of 107%.
Work on Cn1c(SCC(=O)Nc2cccc(O)c2)nnc1-c1ccc(S(=O)(=O)N2CCOCC2)cc1 yielded an HER2 level % of control of 100%.
COc1cc(NS(=O)(=O)c2ccc(NC(C)=O)cc2)cc(OC)c1 gave an HER2 level % of control of 90.4%.
For CCCC1CC(C)(C(=O)Cn2[nH]c(=O)ccc2=O)OC1=O (stereo not given), the HER2 level % of control was 109%.
COCCOC(=O)C1=C(C)NC(=O)NC1c1ccc(Cl)cc1 (stereo not given) showed an HER2 level % of control of 95.6%.
COc1ccc(C(c2nnnn2C2CCCCC2)N2CCN(c3ccccc3F)CC2)cc1 (stereo not given) gave an HER2 level % of control of 80.7%.
CC(=O)NC1=NC(=O)CS1 was tested, and the HER2 level % of control was 76.7%.
For C=CCn1c(N)c(C(=O)OCC(C)C)c2nc3ccccc3nc21, the HER2 level % of control was 86%.
N#Cc1c(NC(=O)CSc2nc3ccccc3c(=O)n2Cc2ccco2)sc2c1CCCC2 showed an HER2 level % of control of 70.4%.
With CCCC1C(c2ccccc2)C(C#N)(C#N)C2(C#N)CC1(N)NC2=O (stereo not given) the HER2 level % of control was -19.3% (active).
OC1CN=C2Sc3ccccc3N2C1 (stereo not given) gave an HER2 level % of control of 119%.
CSc1cccc(NC(=O)CSc2ccccc2)c1 gave an HER2 level % of control of 95.7%.
With Cc1ccc(S(=O)(=O)N2CCC(C(=O)N[C@@H](C)C(=O)NCCc3ccccc3)CC2)cc1 the HER2 level % of control was -21.9% (active).
Compound CCn1nc(C(=O)OCC(=O)N2c3ccccc3CC2C)c2ccccc2c1=O (stereo not given) has an HER2 level % of control of 106%.
